Assay results reported in the supplement of paper PMC5641865, “A screen for kinase inhibitors identifies antimicrobial imidazopyridine aminofurazans as specific inhibitors of the Listeria monocytogenes PASTA kinase PrkA” (The Journal of Biological Chemistry, 2017).
Where a name gives a salt, the structure may show the parent alone. ± gives the standard deviation of the averaged measurements.

What follows are molecules tested on Listeria monocytogenes 10403S (assay: growth inhibition relative to ceftriaxone-alone control; higher = stronger potentiation of ceftriaxone growth inhibition). Settings: 10 µM; ceftriaxone 1 ug/ml; 12 h.
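Note: End-point A600 read in BHI broth at 37 °C with 2% DMSO, inhibition computed as (1 − OD with compound plus ceftriaxone ÷ OD with ceftriaxone only) × 100.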

| Compound | growth inhibition [%] |
| --- | --- |
| NC(=O)Nc1sc(-c2ccc(F)cc2)cc1C(N)=O | 40.9 ± 15 |
| Cc1ccc(NC(=O)c2cccc(C(C)(C)C#N)c2)cc1Nc1ccc2ncn(C)c(=O)c2c1 | 47.4 ± 11 |
| COC(=O)c1ccc2c(c1)C(=Cc1cc(Br)c(O)c(Br)c1)C(=O)N2 | 12.4 ± 1.5 |
| CC(C)c1cnn2c(NCc3ccccc3)cc(NCCCCCCN)nc12 | 102 ± 5.9 |
| CC[C@H](Nc1ncnc2[nH]cnc12)c1nc2cccc(F)c2c(=O)n1-c1ccccc1 | 21.7 ± 23 |
| Cc1ccc(Nc2nccc(N(C)c3ccc4c(C)n(C)nc4c3)n2)cc1S(N)(=O)=O [Pazopanib HCl] | 20.4 ± 13 |
| O=C1NC(=O)C(c2cccc(Cl)c2)=C1Nc1ccc(O)c(Cl)c1 | -7.55 ± 15 |
| O=C(O)[C@]1(Cc2cccc(Nc3nccs3)n2)CC[C@@H](Oc2cccc(Cl)c2F)CC1 | 89.4 ± 3 |
| NS(=O)(=O)c1ccc(N/N=C2\C(=O)Nc3ccc(C(=O)NCCc4c[nH]cn4)cc32)cc1 | 14.1 ± 4.2 |
| COc1ncc(-c2ccc3nccc(-c4ccnnc4)c3c2)cc1NS(=O)(=O)c1ccc(F)cc1F | 12.8 ± 7.8 |
| Cc1cccc(-c2n[nH]cc2-c2ccc3ncccc3n2)n1 | -9.12 ± 7.3 |
| C[C@H](NC(=O)/C(C#N)=C/c1cccc(Br)n1)c1ccccc1 | 99 ± 0.21 |
| CCn1c(-c2nonc2N)nc2c(C#CC(C)(C)O)ncc(OCC3CCNCC3)c21 | 29.8 ± 9.6 |
| C[C@@H](Oc1cc(-n2cnc3ccc(OC[C@@H](O)CO)cc32)sc1C(N)=O)c1ccccc1Cl | -3.67 ± 1.5 |
| COc1cc2ncn(-c3cc(OCc4ccccc4C(F)(F)F)c(C(C)=O)s3)c2cc1OC | 11.2 ± 1.6 |
| COc1ccc(COc2cc3oc(=O)c4cc(C(C)O)ccc4c3cc2OC)cc1 (stereo unspecified) [Palomid 529] | 18 ± 10 |
| COc1cc(/C=N/Nc2ncnc3c2cnn3C(C)C)ccc1O | -1.18 ± 2.2 |
| COc1cc(/C=N/Nc2ncnc3[nH]ncc23)ccc1O | 6.52 ± 10 |
| COc1cc2ncn(-c3cc(O[C@H](C)c4ccccc4Cl)c(C(N)=O)s3)c2cc1OC | -3.78 ± 5.6 |
| COC(=O)Nc1nc2cc(Oc3ccc(NC(=O)Nc4cccc(Br)c4)cc3)ccc2[nH]1 | -0.0344 ± 20 |
| Cc1cc(O)cc(C)c1/C=C/c1cncc(-c2nn[nH]n2)c1 | -2.34 ± 0.16 |
